In PubChem BioAssay (Tox21):
Several values for one entry are separate records, joined by “and”; a condition that tells them apart may be missing. Identical values can stand only once. Inconclusive results are not listed. The source holds several records for some structures; these can differ, active in one and inactive in another. Activity calls are given as the source filed them. Unless noted, the call rests on the fitted dose curve; in most records, active means well fitted curve in the direction sought with a large enough effect in the repeat runs; inconclusive means weak or mixed curves; inactive means no such curve, though single readings can be large; an effect the other way counts as inactive or inconclusive.

What was measured:
[1] = qHTS assay to identify small molecule agonists of the hypoxia (HIF-1) signaling pathway - cell viability counter screen (AID 1224844; calls by dose curve; further: nearly all actives have a fitted effect of over 50% in size; further: potency means the concentration at half of the fitted maximal effect)
Outline: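 HRE-bla ME-180; 0.5% dFBS; cpd 17 h, 37C, 5% CO2; CellTiter-Glo lum., 30 min RT, post-FRET read, same wells.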

[2] = qHTS assay to identify small molecule agonists of H2AX (AID 1224845; active means well fitted activation curve with a large enough effect in the signal ratio in the repeat runs, not every such curve was filed as active; the % refers to the signal ratio; further: potency means the concentration at half of the fitted maximal effect)
Outline: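 Phospho-H2AX Ser139 measured by HTRF (ex 320 nm; em 665 and 620 nm) after 24 hr antibody incubation. Compounds, 15 concentrations, 0.76% DMSO, were applied to CHO-K1 cells for 3hr at 37C before lysis.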

[3] = qHTS assay to identify small molecule agonists of H2AX - cell viability counter screen (AID 1224847; calls by dose curve; further: nearly all actives have a fitted effect of over 30% in size; further: potency means the concentration at half of the fitted maximal effect)
Outline: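 CHO-K1 wt, 1000 cells/well, o/n 37C; cpds 15 conc, 3 h 37C, 0.76% DMSO; CellTiter-Glo, 30 min RT, luminescence.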

[4] = qHTS RealTime-Glo MT Cell Viability Assay in HepG2 cells - 24 hour (AID 1224867); further: nearly all actives have a fitted effect of over 50% in size; further: potency means the concentration at half of the fitted maximal effect
Outline: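 qHTS, HepG2, 600 cells/well, RealTime-Glo (NanoLuc + prosubstrate) added with cells; 5 h preincubation; DMSO compound addition; 37 C; luminescence at 0/8/16/24/32/40 h.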

[5] = qHTS RealTime-Glo MT Cell Viability Assay in HEK293 cells - 32 hour (AID 1224868); further: nearly all actives have a fitted effect of over 50% in size; further: potency means the concentration at half of the fitted maximal effect
Outline: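 Assay medium contained NanoLuc luciferase plus cell-permeant prosubstrate, added with HEK293 cells at 600 cells/well. After 5 h at 37 C/5% CO2 compounds were added; plates stayed at 37 C for 40 h with serial luminescence reads.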

[6] = A CellTox Green Cytotoxicity Assay to monitor cytotoxicity in HEK293 cells - 0 hour (AID 1224869); further: nearly all actives have a fitted effect of over 50% in size; further: potency means the concentration at half of the fitted maximal effect
Outline: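 Tox21 screen in HEK293: membrane-impermeant cyanine dye fluoresces on binding dead-cell DNA; compound pinned 5 h post-seeding, plates held at 37 C, signal read repeatedly through 40 h.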

[7] = qHTS RealTime-Glo MT Cell Viability Assay in HepG2 cells - 40 hour (AID 1224870); further: nearly all actives have a fitted effect of over 50% in size; further: potency means the concentration at half of the fitted maximal effect
Outline: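 Real-time viability: cells seeded at 600 per well together with NanoLuc and cell-permeant prosubstrate, compounds added after 5 h incubation. Luminescence tracked at 0, 8, 16, 24, 32 and 40 h of exposure.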

[8] = qHTS assay to identify small molecule antagonists of the estrogen related receptor (ERR) signaling pathway from Tox21 library (AID 1224848); further: nearly all actives have a fitted effect of over 50% in size; further: potency means the concentration at half of the fitted maximal effect
Outline: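 ERR cell line, 2,000 cells/well. 6 h settle, then compound (DMSO) added; 18 h at 37 C; ONE-Glo luminescence after 30 min RT.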

[9] = qHTS assay to identify small molecule agonists of the estrogen related receptor (ERR) signaling pathway from Tox21 library (AID 1224849; calls by dose curve; further: nearly all actives have a fitted effect of over 15% in size); conditions: ERR reporter cell line, ONE-Glo luciferase, 18 h
Outline: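 Tox21 compounds tested for ERR agonism in an NTP reporter cell line: 18 h treatment at 37 C, then ONE-Glo luminescence.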

[10] = qHTS assay to identify small molecule agonists of the hypoxia (HIF-1) signaling pathway (AID 1224846; active means well fitted activation curve with a large enough effect in the signal ratio in the repeat runs, not every such curve was filed as active; the % refers to the signal ratio)
Outline: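 Reporter induction in HRE-bla ME-180 cells is taken as agonism: cells sit 5 hrs after plating, receive compounds or DMSO only, incubate 17 hrs at 37C under 5% CO2, and are loaded with CCF4-AM for beta-lactamase FRET measurement.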
On the % scale 0 is the no-effect control and ±100 the full control effect.

CCCCC(CC)COC(=O)c1ccc(C(=O)OCC(CC)CCCC)c(C(=O)OCC(CC)CCCC)c1 (configuration not stated)
inactive: Potency [1] | Potency [2] | Potency [3] | Potency [4] | Potency [5] | Potency [6] | Potency [7]

CCC(C)(C)c1ccc(O)cc1
inactive: Potency [1] | Potency [2] | Potency [8] | activity change, positive = activation ([9]; at 42.5 µM (top of the series)) -6.2% | activity change, positive = activation ([9]; at 92.4 µM (top of the series)) -16.7% and -1.98% | Potency [5] | Potency [6] | Potency [7]
active: Potency [3] 80 µM

CNC(=O)Oc1cccc2c1OC(C)(C)O2
inactive: Potency [1] | Potency [2] | outcome [10] | Potency [3] | Potency [5] | Potency [6] | Potency [7]

OCC(O)CO
inactive: Potency [1] | Potency [2] | Potency [3] | Potency [8] | activity change, positive = activation ([9]; at 92.4 µM (top of the series)) 2.36% and 0.0013% | Potency [4] | Potency [5] | Potency [6] | Potency [7]

Cc1ccccc1[N+](=O)[O-]
inactive: Potency [1] | Potency [2] | outcome [10] | Potency [3] | Potency [5] | Potency [6] | Potency [7]

CC(C)=CC1C(C(=O)OCc2coc(Cc3ccccc3)c2)C1(C)C (configuration not stated)
inactive: Potency [1] | Potency [2] | outcome [10] | Potency [4] | Potency [5] | Potency [6] | Potency [7]

O=C(CCl)c1ccccc1
inactive: Potency [1] | Potency [2] | outcome [10] | Potency [4] | Potency [6] | Potency [7]
inactive and 49 µM (active): Potency [5]

Oc1ccc(-c2ccccc2)cc1
inactive: Potency [1] | Potency [2] | outcome [10] | Potency [8] | activity change, positive = activation ([9]; at 92.4 µM (top of the series)) 1.81% | Potency [6] | Potency [7]

CC1(C)C(C=C(Cl)Cl)C1C(=O)OC(C#N)c1cccc(Oc2ccccc2)c1 (configuration not stated)
inactive: Potency [1] | Potency [2] | Potency [3] | Potency [4] | Potency [5] | Potency [6] | Potency [7]

CC(O)CCO (configuration not stated)
inactive: Potency [1] | Potency [2] | Potency [3] | Potency [4] | Potency [5] | Potency [6] | Potency [7]

O=C(Nc1ccc(Br)cc1)c1cc(Br)cc(Br)c1O
active: Potency [1] 38.8 µM and 24.5 µM | Potency [3] 28.3 µM and 35.7 µM and 39.1 µM | Potency [8] 12.2 µM | Potency [5] 21.8 µM and 21.9 µM | Potency [7] 43.5 µM
inactive: Potency [2] | activity change, positive = activation ([9]; at 42.5 µM (top of the series)) -35.9% | activity change, positive = activation ([9]; at 92.4 µM (top of the series)) -31.1% and -48%
inactive and 38.9 µM (active): Potency [6]

O=c1oc2ccccc2c(O)c1C(CC(O)c1ccc(-c2ccc(Br)cc2)cc1)c1ccccc1 (configuration not stated)
52 µM (active) and inactive: Potency [1]
inactive: Potency [2] | Potency [3] | Potency [4] | Potency [5] | Potency [6] | Potency [7]

N#Cc1cc(Br)c(O)c(Br)c1
active: Potency [8] 48.5 µM and 37.1 µM
inactive: Potency [1] | Potency [2] | outcome [10] | activity change, positive = activation ([9]; at 92.4 µM (top of the series)) -51.5% and -34.9% | Potency [4] | Potency [5] | Potency [6] | Potency [7]

Oc1cc(Cl)ccc1Oc1ccc(Cl)cc1Cl
inactive: Potency [2] | activity change, positive = activation ([9]; at 42.5 µM (top of the series)) -45.8% | activity change, positive = activation ([9]; at 92.4 µM (top of the series)) -47.1% | Potency [6]
active: Potency [3] 51.7 µM and 43.8 µM | Potency [8] 11.1 µM and 18.8 µM | Potency [4] 42.2 µM [cytotoxic] and 23.9 µM | Potency [5] 20 µM | Potency [7] 44.7 µM
50.1 µM (active) and inactive: Potency [1]

N[C@@H](Cc1ccc(N(CCCl)CCCl)cc1)C(=O)O
active: Potency [1] 23.5 µM and 23.9 µM | Potency [2] 38.4 µM and 43.8 µM | Potency [5] 5.27 µM
inactive: Potency [3] | Potency [4] | Potency [6] | Potency [7]

CC(C)(OOC(C)(C)c1ccccc1)c1ccccc1
active: Potency [3] 99.3 µM
inactive: Potency [1] | outcome [10] | Potency [8] | activity change, positive = activation ([9]; at 92.4 µM (top of the series)) 7.35% and 4.9% | Potency [4] | Potency [5] | Potency [6] | Potency [7]

S=C1NCCN1
inactive: Potency [1] | Potency [2] | Potency [3] | Potency [5] | Potency [6] | Potency [7]

CCCCCCCCC(=O)NCc1ccc(O)c(OC)c1
inactive: Potency [1] | Potency [2] | Potency [3] | Potency [4] | Potency [5] | Potency [6] | Potency [7]

N#CC(Br)Br
inactive: Potency [1] | Potency [2] | Potency [3] | Potency [5] | Potency [6] | Potency [7]

CCc1cccc(CC)c1N(COC)C(=O)CCl
active: Potency [1] 47.4 µM
inactive: outcome [10] | Potency [3] | Potency [4] | Potency [5] | Potency [6] | Potency [7]

CC(C)(c1cc(Cl)c(O)c(Cl)c1)c1cc(Cl)c(O)c(Cl)c1
inactive: Potency [2] | Potency [3] | Potency [8] | activity change, positive = activation ([9]; at 92.4 µM (top of the series)) -0.444% and -2.89% | Potency [4] | Potency [5] | Potency [6] | Potency [7]

CCOCN(C(=O)CCl)c1c(C)cccc1CC
active: Potency [1] 51.9 µM | Potency [8] 23 µM and 27.3 µM
inactive: outcome [10] | Potency [3] | activity change, positive = activation ([9]; at 92.4 µM (top of the series)) -61% and -71.1% | Potency [5] | Potency [6] | Potency [7]
